# High-throughput results: PubChem BioAssay, The Scripps Research Institute Molecular Screening Center
# UHRF1 MBD2 ctr = UHRF1 methyl-DNA binding inhibition; inhibition, % at 4.4 µM; hit rate 0.75% among 370,000; Q96T88; UHRF1 binding to methylated oligo, TR-FRET; in the data active = inhibition above about 21%;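 also: UHRF1 SRA domain binding a hemimethylated CpG hairpin DNA probe; 0% = median of test compound wells and 100% = reference inhibitor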
# LEDGF integ inh = blocks HIV-1 LEDGF/p75-dependent DNA integration | TR-FRET IN-LEDGF/p75 DNA integration, Eu/Cy5 | inhibition, % at 3.7 µM | hit rate 0.64% among 370,000 | AID 743269;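 active = inhibition above the screen-wide mean plus 3 SD, cut at about 13% in these data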;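 also: signal is the Cy5 over europium emission ratio at 671 and 618 nm; 0% = plate median of compound wells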
# PLC-beta3 inh = inhibitors of human phospholipase C beta3; inhibition, % at 12.2 µM; Purified PLC-beta3, fluorogenic substrate, fluorescence; hit rate 0.18% among 370,000; in the data active = inhibition above about 11%;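 also: 0% = median of compound wells on plate and 100% = full blocker control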
# MBD2 inh = inhibitors of human MBD2 binding to methylated oligonucleotide. TR-FRET. inhibition, % at 4.4 µM. hit rate 0.31% among 370,000; in the data active = inhibition above about 13%
# PLC-gamma1 inh = PLC-gamma1 (human) inhibition, primary screen | hit rate 0.84% among 370,000 | inhibition, % at 12.2 µM | purified PLC-gamma1, fluorogenic substrate, fluorescence | P19174; in the data active = inhibition above about 9.5%
# An asterisk follows results filed as active; i = inactive. Compounds with a hit are over-represented: about 2.4% of the library has one in this group of screens.
SMILES,UHRF1 MBD2 ctr,LEDGF integ inh,PLC-beta3 inh,MBD2 inh,PLC-gamma1 inh
CCOc1ccc(-n2c(SCC(=O)c3ccc4ccccc4c3)nnc2-c2ccco2)cc1,0,2,-21,5,-9
O=S1(=O)N[C@H](Cc2ccccc2)COc2cc(N3CCCC3)ccc21,6,0,4,-2,0
O=S(=O)(c1ccc(CN2CCOCCOCCN(Cc3ccc(S(=O)(=O)C(F)(F)F)cc3)CCOCC2)cc1)C(F)(F)F,0,1,-5,1,-1
COc1ccc(-c2nnc(SCC(=O)N(C)C3CCS(=O)(=O)C3)n2N)cc1OC (stereo not drawn),42*,-2,-5,6,-1
O=C1CCCc2oc3c(c21)CCCC3,23*,-6,-2,12,4
CCOC(=O)C1=C(C)N(C)C(=O)NC1c1c(C)nn(-c2ccc(C)cc2)c1Cl (stereo not drawn),23*,0,-2,4,0
Cc1ccc(-n2nc(-c3ccco3)cc2C(=O)O)c(C)c1,25*,5,-29,9,-14
c1ccc(-c2csc(NC3=NCCCCC3)n2)cc1,3,2,2,5,2
CCOc1ccc(S(=O)(=O)N2CCN(Cc3ccco3)CC2)cc1,27*,6,-8,7,-3
CN(Cc1ccccc1)S(=O)(=O)c1cccc(C(=O)OCC2CCCCC2)c1,2,0,-1,2,1
CC1CCN(C(=O)CSc2nc3ncccc3[nH]2)CC1,0,-2,3,0,0
O=c1[nH]c2cc3c(cc2cc1CN(Cc1ccccc1)Cc1nnnn1Cc1ccco1)OCCO3,1,16*,i,-1,i
Cc1[nH]c2ccccc2c1C(=O)CSC(=S)N(C)C1CCCCC1,26*,5,-4,7,3
COc1ccc(-c2nnc3n2N=C(c2cccc([N+](=O)[O-])c2)CS3)cc1,4,-1,-2,9,2
COc1ccc2[nH]c3nc(SC(C)C)nnc3c2c1,54*,0,2,-4,0
COc1c([N+](=O)[O-])c(=O)oc2ccccc12,-1,-2,3,-4,4
COC(=O)C12C=C3CC(C)=C3C(=O)N1Cc1[nH]c3ccccc3c1C2 (stereo not drawn),-5,4,-113,-4,-83
CCOC(=O)C1=NOC(C(=O)NCc2ccccc2)(C(=O)c2ccc(OC)cc2)C1 (stereo not drawn),-1,-1,-11,4,-8
CCOc1ccc(-c2cc(C(=O)NCc3cc(OC)cc(OC)c3)[nH]n2)c(C)c1,1,1,4,-3,4
CCOC(=O)C1=NN(C(=O)Nc2ccc(OC)cc2)C2C(=O)N(c3cccc(C(F)(F)F)c3)C(=O)C12 (stereo not drawn),-3,1,-3,33*,-2
Cc1ccc(C(=O)CSc2nnc3ccccn23)c(C)c1,1,-3,-9,5,-2
CC[C@@]1(C(=O)OC)N[C@H](CN(C)C(=O)Nc2ccc(F)cc2)[C@@H]2C(=O)N(C)C(=O)[C@@H]21,21*,-2,-3,11,0
O=C1OC(Oc2ccccc2)(c2ccccc2)c2ccccc21 (stereo not drawn),4,0,1,-3,-1
COc1ccccc1C(=O)NCc1n[nH]c(=S)n1Cc1ccccc1,44*,-3,-1,8,-2
COc1ccc(CC(=O)N(Cc2ccccc2)c2ccccc2C(=O)Nc2cc(OC)ccc2OC)cc1,1,4,-20,-3,-14
SMILES,UHRF1 MBD2 ctr,LEDGF integ inh,PLC-beta3 inh,MBD2 inh,PLC-gamma1 inh
O=C(Nc1ccc(N2CCOCC2)cc1)c1ccc2nc(-c3ccco3)c(-c3ccco3)nc2c1,-3,-2,-9,2,-6
Cc1ccc(-c2csc(NCCn3c(-c4ccncc4)nc4ccccc43)n2)cc1,22*,0,3,-4,9
CC1=NN(c2ccccc2)C(=O)C1=Cc1ccccc1,16,12,5,5,10*
O=C(Nc1nc2ncccn2c1-c1ccc(F)cc1)c1ccc(F)cc1,-2,5,-237,-2,-171
CCOC(=O)C1CCN(C(=O)CSc2nccc(C)n2)CC1,65*,-4,-3,-4,-4
N/C(=N\N=C\c1ccc(O)c(O)c1)c1nonc1N,-3,1,-33,-4,-21
COC(=O)c1ccc(=O)c2nc3/c(=C/O)c(O)cc(=O)c3[nH]c12,21*,52*,8,7,11*
Cc1c(C(=O)Nc2cccc(N(C)S(C)(=O)=O)c2)cccc1[N+](=O)[O-],3,8,14*,1,14*
